# In the library only some 2.3% were active in any assay of this set; here they are far more common.
# M1 antag: antagonists of human M1 muscarinic receptor | P11229 | CHO-K1 hM1, Fluo-8 calcium fluorescence, ACh EC80 antagonist | inhibition, % at 3 µM | 360,000 tested, 1.3% active | AID 588852;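 active = percent inhibition above its own plate's cutoff, namely the mean of that plate's compound wells plus 3 SD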;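 also: peak over basal fluorescence ratio during 140 s after agonist addition; 0% = ACh EC80 plus DMSO and 100% = DMSO alone without agonist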
# Target sequence (P11229 whole entry, looked up): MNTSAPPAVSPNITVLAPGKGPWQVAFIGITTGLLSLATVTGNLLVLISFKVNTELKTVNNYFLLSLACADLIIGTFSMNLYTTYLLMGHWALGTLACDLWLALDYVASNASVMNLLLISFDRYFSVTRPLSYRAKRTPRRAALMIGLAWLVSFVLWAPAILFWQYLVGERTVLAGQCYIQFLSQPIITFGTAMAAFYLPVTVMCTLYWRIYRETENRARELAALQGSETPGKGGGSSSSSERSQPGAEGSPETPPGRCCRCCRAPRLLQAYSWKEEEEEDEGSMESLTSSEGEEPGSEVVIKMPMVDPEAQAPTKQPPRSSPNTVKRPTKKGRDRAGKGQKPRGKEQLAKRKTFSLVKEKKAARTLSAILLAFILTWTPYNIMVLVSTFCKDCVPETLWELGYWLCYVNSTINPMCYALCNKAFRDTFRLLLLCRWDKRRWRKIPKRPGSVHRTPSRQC
# CHO-K1 Ca PAM: nonselective activator or artifact in parental CHO-K1 calcium assay; 360,000 tested, 0.02% active; activation, % at 3 µM; ATP EC20, Fluo-8 calcium fluorescence; 0% at ATP EC20, 100% at ATP max;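 active = activation above the run cutoff, the mean activation of all test compounds plus 3 SD, cut at about 40% in these data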;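 also: peak over basal fluorescence ratio in a 140 s read after ATP addition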
# CHO-K1 Ca ag: nonselective activator or artifact in parental CHO-K1 cells; 360,000 tested, 0.48% active; Fluo-8 calcium fluorescence; scaled to maximal ATP response, vehicle zero; activation, % at 3 µM; AID 602248; in the data active = activation above about 15%;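 also: untransfected CHO-K1 host cells lacking M1 receptor as counterscreen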
# CHO-K1 Ca antag: counter-screen for M1 antagonists: effect in parental CHO-K1 cells. ATP-induced calcium, Fluo-8 fluorescence. inhibition, % at 3 µM. 360,000 tested, 0.6% active;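 active = inhibition above a per-plate cutoff, the plate's mean sample inhibition plus 3 SD, cut at about 24% in these data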;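 also: 0% = DMSO plus EC80 ATP and 100% = DMSO alone without ATP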
# M1 PAM: potentiates human M1 receptor response to acetylcholine. activation, % at 3 µM. CHO-K1 hM1, Fluo-8 calcium fluorescence, ACh EC20; 0% = ACh EC20, 100% = maximal ACh. P11229. 360,000 tested, 0.088% active; in the data active = activation above about 19%, passing the limit was not always enough
# CHRM1 agonist: activates human CHRM1 receptor; P11229; CHO-K1 hM1, Fluo-8 calcium fluorescence, agonist mode; 0% DMSO, 100% acetylcholine EC100; activation, % at 3 µM; 360,000 tested, 0.33% active; AID 588814;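 active = activation above the run's mean compound activation plus 3 SD, cut at about 16% in these data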;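 also: peak over basal fluorescence ratio within a 140 s kinetic read after compound addition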
# * marks the source's active call; other numbers are inactive results.
SMILES,M1 antag,CHO-K1 Ca PAM,CHO-K1 Ca ag,CHO-K1 Ca antag,M1 PAM,CHRM1 agonist
CC[N+](C)(C)CC/C=C1/c2ccccc2Sc2ccc(Cl)cc21,100*,-6,1,0,-24,-6
COc1ccccc1C(CNC(=O)c1ccc(-c2ccccc2Cl)o1)N1CCCC1 (centres undefined),84*,-17,2,4,-24,-5
CCN1C(=O)CC(C(=O)Nc2ccc(F)cc2)SC1=Nc1ccc2c(c1)OCO2 (centres undefined),12,15,3,10,-3,-1
C=CCn1c(SC)nnc1-c1ccc2ncccc2c1,-7,15,17*,2,7,2
CCOC(=O)Cn1cc(C#N)c(=O)[nH]c1=O,0,-3,0,-3,5,-3
CCOC(=O)c1cc2c(N)c(C(=O)c3ccc(Br)cc3)sc2[nH]c1=O,-23,6,0,3,15,-2
Cc1ccc(NC(=O)c2cc(S(=O)(=O)N3CCCCC3)ccc2N2CCOCC2)cc1S(=O)(=O)N(C)C,17,-16,0,-7,-8,-7
COc1ccc(C[C@@H]2CN3C(=NC[C@@H]3Cc3ccc(O)cc3)N2C[C@H](C)NC(=O)CCC2CCCCC2)cc1,48*,8,0,-6,-37,-14
Cc1cc(C)cc(C(=O)OCC(=O)Nc2cccc(S(=O)(=O)NC3=NCCCCC3)c2)c1,3,-12,2,24*,-1,-5
COc1ccc(NC(=O)c2ccccc2)c([N+](=O)[O-])c1,-9,5,1,-8,9,-2
CCc1nc2ccc(C(=O)Nc3cccc(NS(C)(=O)=O)c3)cn2c1N(C)CCCc1ccccc1,41*,3,2,3,-22,-7
CC(C)c1ccc(CN2CCSCC2)cc1,-4,11,0,-3,6,-7
CN1CCN(c2nc3c(c(=O)[nH]c(=O)n3C)n2CCSc2nc3ccccc3s2)CC1,-4,-9,0,27*,-7,18*
O=C(NC1CCCCC1)C1COc2ccccc2O1 (centres undefined),46*,3,1,-3,-26,-7
CN(CC(=O)Nc1c(Cl)cccc1Cl)C(=O)c1cc2ccccc2cc1O,-11,-9,0,17,15,2
O=C(NCC1CCCO1)C1CCC(=O)N1Cc1ccccc1Cl (centres undefined),6,-5,0,25*,1,0
N#CC1=C(N2CCCCC2)c2cc3c(n2C1=O)CCCC3,35*,14,2,3,-20,-4
Cc1ccc(S(=O)(=O)NC(=O)C2(C)CCN2C(=O)C2CCCCC2)nc1 (centres undefined),-7,-6,-1,28*,23,8
COc1ccc(CNc2ccc(Br)cc2)cc1,-1,16,1,-12,1,-4
COc1ccccc1CNC(=O)CCNS(=O)(=O)c1ccc2c(c1)CC(C)N2C(C)=O (centres undefined),-14,11,2,-11,8,-2
CC(C)N(CCCNC(=O)c1nn(C)c2c1CS(=O)(=O)c1ccccc1-2)Cc1ccccc1,-8,15,0,7,4,-5
O=C(CCC1CCCN(C(=O)C2(c3ccccc3)CC2)C1)N1CCN(c2ccccn2)CC1 (centres undefined),0,-15,3,6,4,-13
O=C1c2ccccc2CC1Sc1nnc(-c2ccncc2)o1 (centres undefined),-4,-7,0,24*,4,1
O=C(COC(=O)c1cc(=O)[nH]c2ccccc12)c1cccs1,3,-19,0,30*,1,0
CCN(CC)CCNC(C(=O)Nc1cccc(C(C)=O)c1)c1ccccc1 (centres undefined),84*,13,-1,4,-29,-10
SMILES,M1 antag,CHO-K1 Ca PAM,CHO-K1 Ca ag,CHO-K1 Ca antag,M1 PAM,CHRM1 agonist
CCN(CC)S(=O)(=O)c1ccc(/C=C/C(=O)Nc2ccc(Br)cc2F)cc1,31*,6,2,3,-20,-9
Nc1cccc2c1C(=O)N(CCOc1ccc(F)cc1)C2=O,6,-5,1,-7,8,6
COc1cc(C2C(C#N)=C(N)N(Nc3ccccc3)C3=C2C(=O)CC(C)(C)C3)ccc1OCc1cccc(F)c1 (centres undefined),10,-9,0,33*,-3,-3
COc1ccccc1C(=O)NC(=S)NNC(=O)c1sc2ccccc2c1Cl,3,3,0,-3,-8,0
CCOC(=O)C1CCCN(CC(=O)NC2CC2)C1 (centres undefined),-12,10,0,-3,9,25*
CCc1nn(C(C)C(=O)NCCN2CCCCCC2)c(=O)c2cc3occc3n12 (centres undefined),38*,-16,-1,-2,-22,-5
O=C(O)c1ccc(N/N=C/c2cn(Cc3ccc(F)cc3)c3ccccc23)cc1,4,4,1,1,11,0
O=C(Nc1ccc(Nc2ccccc2)cc1)Nc1ccccc1Cl,-3,3,0,-11,0,-4
Cc1cccc(OCCCCCn2ccnc2)c1,11,8,1,0,-3,17*
COc1ccc(OC)c(C=C2CCc3ccccc3C2=O)c1,0,3,0,-1,4,-11
O=c1oc(-c2ccccc2NS(=O)(=O)c2ccccc2)nc2ccccc12,3,-6,1,29*,-1,-4
Cc1cc(Cl)ccc1Oc1ccccc1C(=O)CC#N,-3,11,5,7,6,-7
COc1ccccc1C1N(c2cc(Cl)ccc2OC)C(=O)C2CCCN21 (centres undefined),-7,-13,0,27*,3,-5
O=[N+]([O-])c1ccc(N2CCN(C(=S)NC3CCCCC3)CC2)cc1,21*,4,9,9,-21,2
CC(=O)N(CCCCl)C(C#N)c1ccccc1 (centres undefined),25,13,0,-11,-32,51*
COCCn1nnnc1C(c1cccs1)N1CCN2CCCC2C1 (centres undefined),17,10,9,15,-18,-13
O=C(NCCN1CCOCC1)c1ccc2c(c1)N(Cc1ccccc1)C(=O)CS2,30*,6,0,-10,-21,-8
CCN(CC)C1CCN(C(=O)c2cc(COc3cccc4cccnc34)on2)C1 (centres undefined),73*,4,0,-11,-21,-1
C[C@@H](CN1C2=NC[C@H](Cc3ccccc3)N2C[C@H]1Cc1ccc(O)cc1)NC(=O)CCC1CCCCC1,40*,6,0,-7,-37,-13
CC(NC(=O)COc1ccc(S(=O)(=O)N2CCOCC2)cc1)c1ccccc1 (centres undefined),4,3,0,-2,-2,-5

# Bioassay records deposited in PubChem BioAssay by The Scripps Research Institute Molecular Screening Center.
